The full list was thinned out, with hits kept by preference.
KDM5B inhibitor: blocks human KDM5B histone demethylase activity. KDM5B demethylase, FDH-coupled NADH fluorescence (FDH is formaldehyde dehydrogenase). 220,000 tested, 2.6% active. Potency, µM (top dose mostly 57.7 µM), most hits filed as inhibitors. AID 1347165; active means well fitted inhibition curve with a large enough effect; further: nearly all actives have a fitted effect of over 70% in size
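KDM5BΔAP (200 nM final) in 50 mM HEPES pH 7.5, 0.01% Tween-20 was preincubated 10 min at RT with compound over a concentration range. Substrate mix (H3K4me3 12.5 µM, α-KG 25 µM, Fe²⁺, ascorbate, NAD⁺, FDH) was added, and NADH fluorescence change over 30 min gave dose-response curves.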
Of the large screens only hits and unclear results are named; the others gave an inactive call.

COc1cccc(NC(=O)[C@@H]2C[C@@H](c3ccc(F)cc3)N(Cc3ccccc3)C2)c1	none
CCOc1ccc(OCC)c(NC(=O)c2cc3n(n2)CC(c2ccc(Cl)cc2)OC3)c1 (centres undefined)	KDM5B inhibitor 14µM
CCCS(=O)(=O)c1nc(S(=O)(=O)c2ccc(Cl)cc2)c(NCC(C)C)s1	none
Cc1cccc(CCNC(=O)c2noc(-c3ccc4c(c3)OCO4)n2)c1	KDM5B inhibitor 32µM
CCN(CC)C(=O)c1cc(-c2ccncc2)nc2ccccc12	none
C=CCNc1nc(C(=O)OCC(=O)N(C)CC(=O)Nc2ccc(C)cc2)cs1	none
Cc1ccc(C(=O)C(C)OC(=O)C23CC4CC(CC(O)(C4)C2)C3)cc1C (centres undefined)	none
O=C(CCc1ncc(-c2ccc(Cl)cc2Cl)o1)NCC1CCCO1 (centres undefined)	none
CC(=O)Nc1ccc(NC(=O)c2ccc3ccn(C)c3c2)cc1	none
O=C(NC(Cc1ccccc1)C(=O)N1CCN(c2ncccn2)CC1)c1ccccc1 (centres undefined)	none
NCCc1ccc(CN2C[C@@H]3CC[C@H](C2)N(Cc2ccccc2)C3)cc1	none
CN(CC(=O)NC1(C#N)CCCC1)C(c1ccccc1)c1ccccc1	none
C=CCNC(=O)C(NC(=O)c1cccc(OC)c1)C1CCN(C(=O)c2ccc(F)cc2)CC1 (centres undefined)	none
Cc1cc(C)n(-c2nc3c(c(=O)[nH]c(=O)n3C)n2C/C=C/c2ccccc2)n1	none
COc1ccc(/C=C(/NC(=O)c2ccco2)C(N)=O)cc1	none
COc1cccc(-c2noc(N3CCCC3)n2)c1OC	none
S=C(NCCc1ccc(Cl)cc1Cl)NC1CC2CCC1C2 (centres undefined)	none
CN1CCc2c([nH]c3ccccc23)C12CCN(S(=O)(=O)c1cccnc1)CC2	none
CCOc1ccc(-c2ccnc(-c3ncccn3)n2)cc1C(=O)O	none
O=C(N[C@H]1CO[C@H]2[C@@H]1OC[C@@H]2Nc1nccc(-c2cccs2)n1)C1CCCCC1	KDM5B inhibitor 35µM
O=C(NCCc1ccc(Cl)cc1)c1nc(-c2cccc(C(F)(F)F)c2)c2cnccn12	KDM5B inhibitor 32µM
CNC(=O)[C@@H](Cc1ccccc1)N1CCC[C@H]1C(=O)NCc1ccccn1	KDM5B inhibitor 28µM
COc1ccc(-c2cc(-c3cn[nH]c3)c3cncn3c2)cn1	KDM5B inhibitor 40µM
Cc1ccccc1C(=O)N1CCC(C(=O)Nc2ccc(C)c(S(=O)(=O)N3CCCCC3)c2)CC1	none
CC(C)OCCCNC(=O)c1ccc(Cn2ccn3nc4c(c3c2=O)CCCC4)cc1	none
COc1ccc(-c2cc(C(=O)NCCc3cnc[nH]3)c3c(c2)N(C)CCO3)cc1OC	KDM5B inhibitor 32µM
CSc1ccc(-c2ccc3c(c2)C(=O)N2CC[C@H](NC(=O)C4CCCC4)[C@H]2C(=O)N3)cc1	KDM5B inhibitor 25µM
O=C1NCc2ccccc2CC12CCN(Cc1ccc(-c3ccccc3)cc1)CC2	none
O=C(Nc1ccc(S(=O)(=O)N(Cc2ccccc2)c2ccccc2)cc1)c1ccc(F)cc1	none
Cc1cc(C)c(C#N)c(SCc2cc(=O)oc3cc(C)c(O)cc23)n1	none
COc1ccc(-n2nc(C3CCN(Cc4ccc(C)cc4)CC3)[nH]c2=O)cc1	none
O=C(C1COc2ccccc2O1)N1CCc2onc(-c3cccc(F)c3)c2C1 (centres undefined)	none
O=S(=O)(NCCO)c1cc(Cl)ccc1Cl	none
CN(C)C[C@H]1O[C@@H](CO)[C@@H](O)[C@H]1N1CCN(c2ncccn2)CC1	none
COCC(=O)Nc1nc2c(s1)C[C@@H]1[C@](C)(CO)[C@H](O)CC[C@@]1(C)[C@@H]2CC(=O)NC(C)C	none
Nc1nnnn1Cc1nnc(SCc2ccccc2Cl)n1-c1ccccc1	none
Cn1ccc2c(-c3cc(NCCO)nc(N)n3)ccnc21	KDM5B inhibitor 28.2µM
O=C1CCN(Cc2ccccc2)CCOCCN1	none
Cc1cccc(-c2nc(C3CC(=O)N(c4ccc(Cl)cc4)C3)no2)c1 (centres undefined)	none
Cc1ccc2oc(C(=O)NC3CCS(=O)(=O)C3)cc(=O)c2c1 (centres undefined)	none
Fc1ccc2nc(CO[C@H]3CN(Cc4ccccc4)C[C@H]3F)[nH]c2c1	none
COc1cccc(NC(=O)c2cc3c(N4CCCC4)nc(C)cn3n2)c1	KDM5B inhibitor 35µM
O=C(Nc1ccc([C@@H](O)[C@H]2COCC(=O)N2CCCc2ccccc2)cc1)C1CCC1	none
O=C(CNc1nc(-c2ccccc2)nc2ccccc12)N1CCCC1	none
O=C(Nc1cc(F)ccc1Cl)c1cc2n(n1)CC(c1ccc(Br)cc1)OC2 (centres undefined)	KDM5B inhibitor 25µM
O=c1c(Cl)c(N2CCN(S(=O)(=O)c3ccc4ccccc4c3)CC2)cnn1-c1ccccc1	none
CC(C)(C)c1ccc(C(=O)Nc2nc3c(s2)C[C@@H]2[C@](C)(CO)[C@H](O)CC[C@@]2(C)[C@@H]3CC(=O)NCc2ccco2)cc1	KDM5B inhibitor 18µM
COc1ccc(NC(=O)c2nc3nc(C)cc(C)n3n2)cc1OC	none
COCCN1CC(C(=O)NCCOc2ccccc2)CCC1=O (centres undefined)	none
COC(=O)[C@@H]1Cc2ncn(Cc3ccc(Cl)cc3)c2CN1CCCc1ccccc1	KDM5B inhibitor 35µM
O=C(CCc1ncc(-c2ccccc2Cl)o1)NCC1CCCO1 (centres undefined)	none
C=CCCC(CN1CCCOCC1)Oc1ccc(C#N)cn1 (centres undefined)	none
COc1cccc(N2Cc3nc(=O)n(CC(=O)NCc4ccccc4)n3C2=O)c1	none
Cn1ccc(NC(=O)[C@@H]2C[C@@H](c3ccc(F)cc3)N(Cc3ccccc3)C2)n1	none
CC(C)n1cc2cc(C(=O)Nc3ccc4c(c3)OCCO4)sc2c1	none
Cc1csc(NC(=O)c2nn(C)c(=O)c3ccccc23)n1	none
COc1ccc(S(=O)(=O)Nc2nc3ccccc3nc2Nc2cccc(Br)c2)cc1	none
Cc1ccc(NC(=O)N2Cc3[nH]cnc3C[C@H]2c2nc(C(C)C)no2)cc1	none
CC(C)c1ccc(CNC(=O)CSc2nc3ccccc3o2)cc1	none
CCc1ccc(NC(=O)CSc2nc3cc([N+](=O)[O-])ccc3o2)cc1	none
COC(=O)C1=C(C)N(C)C(=S)NC1c1ccc(C(C)C)cc1 (centres undefined)	none
COC(=O)CCCCCCCNS(=O)(=O)c1ccc([N+](=O)[O-])cc1	none
Cc1noc(C)c1CC(=O)N1CCCn2cc(-c3ccccc3)nc21	none
CN(C)CCCOCC1(C)COc2ccc(C(=O)Nc3cccc(Cl)c3)cc2N1 (centres undefined)	KDM5B inhibitor 32µM
O=C(Cn1ccn2nc(-c3ccccc3)c(CO)c2c1=O)Nc1cccc(Br)c1	none
Cc1cccn2cc(CSc3ncc(C(F)(F)F)cc3Cl)nc12	none
O=C(c1ccc2nccn2c1)N1CCCCC1	none
Cc1ccc(C(=O)NC2CCN(c3cnn(CC4CC4)c(=O)c3)CC2)cc1C	none
CC1CCN(CCCNC2CCCC2)CC1	none
CN(C)C[C@@H]1CN(C)C[C@H]1NC(=O)Cc1ccc(Cl)cc1	none
Cc1cn2nc(C(=O)NCc3ccccn3)cc2c(N2CCCC2)n1	none
Cc1ccc(-c2cnc(CCC(=O)Nc3ccc(C)c(F)c3)o2)cc1C	none
Cc1ccccc1-c1noc(-c2ccccc2C(=O)NCC2CCCO2)n1 (centres undefined)	none
O=C(NCCCc1ccccc1)C1(CCO)CCN(c2ncccn2)C1 (centres undefined)	KDM5B inhibitor 25.1µM
Fc1ccc(CN2CCC3(CC(Cc4ccccc4)=NO3)C2)cc1 (centres undefined)	KDM5B inhibitor 31.6µM
COc1cc(OC)c(OC)cc1/C=C1\Oc2cc(OC(=O)C(C)(C)C)ccc2C1=O	none
COc1cccc(CN[C@H]2[C@H](O)[C@H](O)C[C@@H]2c2ccc(C(F)(F)F)nc2)c1	none
O=C(Nc1ccc(F)c(Cl)c1)c1nn(Cc2ccccc2)c(=O)c2ccccc12	none

Screening results as filed in PubChem BioAssay.
